{"source": "PubChem BioAssay AID1259343", "about": "(VanderVen Lab, College of Veterinary Medicine, Cornell …, 2017)", "note": "In all, about 6,200 compounds went through this assay and about 2,900 (47%) were called active. No stated cut-off is given here; in the data, active means inhibition above about 50%; inactive means the rest. The set was probably picked from earlier hits. The list shows a part of the results.", "data": [{"experiment": "Mycobacterium tuberculosis growth inhibition, primary screen (AID 1259343)", "details": "inhibition: at 10 µM, active compounds read high; outcome: 10 uM", "values": [{"smiles": "Cc1ccc(C)c2c(C)c(C(=O)NCC3(C)CCCO3)oc12", "note": "(centres undefined)", "inhibition": "38.4% (inactive)"}, {"smiles": "N=c1oc2c([N+](=O)[O-])cc(N3CCCCC3)cc2cc1-c1nc2ccccc2s1", "inhibition": "5.54% (inactive)"}, {"smiles": "CC1(C)C2CC=C(C=NNC(=O)NC3CCCCC3)C1C2", "note": "(centres undefined)", "inhibition": "-4.24% (inactive)"}, {"smiles": "Cc1cc(NC(=O)c2cccc(C(F)(F)F)c2)n(-c2nc(C)c(C)c(=O)[nH]2)n1", "inhibition": "33.9% (inactive)"}, {"smiles": "O=C(c1ccco1)N1CCC(CCc2ccc(-c3ccccc3)cc2)CC1", "inhibition": "81% (active)"}, {"smiles": "CC(C)c1cccc(-c2nc3c(NCc4ccccn4)nccc3[nH]2)c1", "inhibition": "82.7% (active)"}, {"smiles": "CCCNC(=O)CN1CCc2cc(Br)ccc21", "inhibition": "74.1% (active)"}, {"smiles": "c1ccc(CCCc2nnnn2CC2CCOC2)cc1", "note": "(centres undefined)", "inhibition": "65.2% (active)"}, {"smiles": "CC(C)(C)c1cc2nc(C(=O)O)cc(-c3ccccc3F)n2n1", "inhibition": "62.4% (active)"}, {"smiles": "O=C(Nc1nc2ccc3ccccc3c2s1)c1ccccc1", "inhibition": "61.4% (active)"}, {"smiles": "CC1CCc2c(sc3nc(CN(Cc4ccccc4)CC(O)COCc4ccccc4)[nH]c(=O)c23)C1", "note": "(centres undefined)", "inhibition": "17.2% (inactive)"}, {"smiles": "O=C(CCn1[nH]c(=O)ccc1=O)Nc1nc(-c2ccc(Cl)s2)cs1", "inhibition": "49.2% (inactive)"}, {"smiles": "Cc1ccc(C(=O)OCc2cc(C)on2)c(O)c1", "inhibition": "-29.5% (inactive)"}, {"smiles": "CCCN1CCCc2cc(CCNS(=O)(=O)Cc3cccc(C)c3)ccc21", "inhibition": "31.9% (inactive)"}, {"smiles": "CC(C)(C)c1ccc(OCCCC(=O)NCc2cn[nH]c2)cc1", "inhibition": "88% (active)"}, {"smiles": "COCC(=O)Nc1nc2ccccc2n1C1CCCCC1", "inhibition": "14.7% (inactive)"}, {"smiles": "CCOC(=O)C1=C(C)N=c2s/c(=C/c3cccc([N+](=O)[O-])c3)c(=O)n2C1c1ccccc1F", "note": "(centres undefined)", "inhibition": "-21.3% (inactive)"}, {"smiles": "O=C1c2ccccc2C(=O)C1c1ccnc2ccccc12", "inhibition": "-13.4% (inactive)"}, {"smiles": "C(=Nn1c(-c2cccs2)csc1=Nc1ccccc1)c1ccccn1", "inhibition": "-1.25% (inactive)"}, {"smiles": "CN(C)c1ccc(C=NC2=NN(c3ccccc3)CC2)cc1", "inhibition": "90.3% (active)"}, {"smiles": "COc1ccc(NC2CC(O)C(CO)O2)cc1", "note": "(centres undefined)", "inhibition": "inactive"}, {"smiles": "O=C(COCC(F)(F)F)Nc1ccc2c(c1)C(=O)CCC2", "inhibition": "81.5% (active)"}, {"smiles": "CC(C)c1ccc(NC(=O)c2ccc(-c3ccnn3C)c3ccoc23)cc1", "inhibition": "77.8% (active)"}, {"smiles": "Cc1cc(Cl)ccc1Oc1ncccc1C#N", "inhibition": "33.1% (inactive)"}, {"smiles": "O=C(CC1CCCCC1)NCc1ccn(-c2ccccc2F)n1", "inhibition": "25.1% (inactive)"}, {"smiles": "CC(OC(=O)c1ccc(OCC2CCCO2)cc1)C(=O)Nc1nc(-c2ccc(F)c(F)c2)cs1", "note": "(centres undefined)", "inhibition": "100% (active)"}, {"smiles": "Cc1ccc(Nc2nnc(SCC(C)C)s2)cc1", "inhibition": "94.1% (active)"}, {"smiles": "O=S(=O)(/C=C/c1ccccc1)NCCc1cccc2ccccc12", "inhibition": "6.24% (inactive)"}, {"smiles": "CC(Nc1cc(N2CCNCC2)ccc1[N+](=O)[O-])C12CC3CC(CC(C3)C1)C2", "note": "(centres undefined)", "inhibition": "59.9% (active)"}, {"smiles": "Cc1cccc(-c2ccc(NC(=O)C3CCN(C(=O)Cn4cccn4)CC3)cc2)c1", "inhibition": "inactive"}, {"smiles": "FC(F)Oc1ccc(-c2n[nH]c(=S)n2N=Cc2ccc3c(c2)OCCO3)cc1", "inhibition": "85.8% (active)"}, {"smiles": "CCOc1ccc(NC(=O)N2CCC(CCc3ccc(C(F)(F)F)cc3)CC2)cc1", "inhibition": "78.8% (active)"}, {"smiles": "Cc1ccc(NC(=O)c2ccc(S(N)(=O)=O)c(C)c2)cc1C", "inhibition": "31.7% (inactive)"}, {"smiles": "Cc1nc(-c2cccs2)cc([C@H]2CN3CC[C@H]2C[C@@H]3CNC(=O)Nc2cccc(C(F)(F)F)c2)n1", "inhibition": "53.2% (active)"}, {"smiles": "CCN(C)c1cc(N2CCN(Cc3cc4ccccc4n3C)CC2)ncn1", "inhibition": "49.3% (inactive)"}, {"smiles": "COC(=O)C1=C(C)N(C)C(=O)C12c1ccccc1-c1oc(N)nc12", "note": "(centres undefined)", "inhibition": "58.3% (active)"}, {"smiles": "COc1cc(N/N=C(/C)c2cccc(C(F)(F)F)c2)nc(SC)n1", "inhibition": "41.1% (inactive)"}, {"smiles": "COc1ccccc1N1C(=O)CC(SC(N)=N/N=C(C)\\C=C\\c2ccc(N(C)C)cc2)C1=O", "note": "(centres undefined)", "inhibition": "-2.66% (inactive)"}, {"smiles": "CSc1nc(NCC(C)C)c2cnn(CCNC(=O)CC(C)C)c2n1", "inhibition": "-2.36% (inactive)"}, {"smiles": "Cc1cc(C)cc(Nc2nc(-c3ccc(F)cc3)cs2)c1", "inhibition": "51.7% (active)"}, {"smiles": "CCc1cnc(-c2cccc(O)c2)nc1", "inhibition": "87.9% (active)"}, {"smiles": "C(=NC1=NN(c2ccccc2)CC1)N1CCCCCC1", "inhibition": "-7.42% (inactive)"}, {"smiles": "CCCc1cc(=O)[nH]c(-n2nc(C)cc2NC(=O)CC)n1", "inhibition": "100% (active)"}, {"smiles": "O=C(Nc1ccc2scnc2c1)C1CC(=O)N(CC2CC2)C1", "note": "(centres undefined)", "inhibition": "34.9% (inactive)"}, {"smiles": "CSc1c(C#N)c(SCC(=O)c2cc3ccccc3oc2=O)[nH]c(=O)c1C#N", "inhibition": "83% (active)"}, {"smiles": "COc1ccc(COc2ccccc2NC(C)=O)cc1Br", "inhibition": "36.3% (inactive)"}, {"smiles": "Cc1ccc(C)c(-c2csc(NC(=O)c3cccs3)n2)c1", "inhibition": "42.1% (inactive)"}, {"smiles": "Cc1cc(NC(=O)C2(C)CCOCC2)nc(C(C)C)n1", "inhibition": "-0.19% (inactive)"}, {"smiles": "Cc1ccc(C)c(S(=O)(=O)Nc2ccc(Cl)cc2F)c1", "inhibition": "0.55% (inactive)"}, {"smiles": "CC(=O)CSc1nc2sc(C)c(C)c2c(=O)n1C1CCCCC1", "inhibition": "12% (inactive)"}, {"smiles": "Cc1cc(C)c(C)c(S(=O)(=O)Nc2ccc(F)cc2)c1C", "inhibition": "31.6% (inactive)"}, {"smiles": "CNC(=O)c1cc(Oc2ccc(NC(=O)Nc3ccc(Cl)c(C(F)(F)F)c3)c(F)c2)ccn1", "inhibition": "34.8% (inactive)"}, {"smiles": "CNC(=O)c1cccc(N2CCC(c3ccccc3OC)C2)n1", "note": "(centres undefined)", "inhibition": "20.6% (inactive)"}, {"smiles": "C=C(C)CNC(=S)NN=C(C)c1ccc(Cl)s1", "inhibition": "102% (active)"}, {"smiles": "Cc1ccc(NC(=O)N(C)Cc2ccc(O)cc2)cc1F", "inhibition": "59.5% (active)"}, {"smiles": "NC(=S)Nc1ccc(Cl)cc1", "inhibition": "7.09% (inactive)"}, {"smiles": "c1ccc(-c2cc(CSc3nnnn3C3CC3)no2)cc1", "inhibition": "84.1% (active)"}, {"smiles": "O=[N+]([O-])c1ccc(-c2nc(N=Nc3ccc(O)cc3)n[nH]2)cc1", "inhibition": "84.3% (active)"}, {"smiles": "COCCNC(=O)c1cc(-c2ccc(Cl)cc2)on1", "inhibition": "60% (active)"}, {"smiles": "Cc1ccc(-c2nc(COc3ccc(C)cn3)co2)cc1", "inhibition": "58.5% (active)"}, {"smiles": "CC(NC(=O)COc1ccc(C(F)(F)F)cc1)c1cccc(F)c1", "note": "(centres undefined)", "inhibition": "9.32% (inactive)"}, {"smiles": "CN(Cc1ccc2nsnc2c1)Cc1nc(COc2ccccc2)no1", "inhibition": "65.2% (active)"}, {"smiles": "S=c1[nH]nc(COc2ccc(Cl)cc2Cl)o1", "inhibition": "79.7% (active)"}, {"smiles": "O=c1[nH]nc(SCc2cc(Cl)ccc2Cl)c(=O)[nH]1", "inhibition": "54.7% (active)"}]}]}
